Results on 4 compounds are retold here after PubChem BioAssay.

“And” between values parts separate entries of the source, which are not always exact repeats. Identical values can stand only once. The source made the active and inactive calls.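 The calls were made as follows, unless noted: active = compounds whose cell count with miR-34 switched on is under 0.7 times the count with it off; inactive = the rest.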

Experiment [1] in a line: Wnt pathway potentiators raising nuclear beta-catenin – imaging, WNT3A-conditioned medium, mouse C2C12, NPC library, primary screen (AID 1117326; in the data active = nuclear beta-catenin stimulation mostly above about 4.2%, no sharp cut-off; inactive = mostly below about 10%). The settings on record: stronger effect = higher value.
Experiment [2] can be described thus: stimulators of insulin release from INS-1E, primary screen, cell-based, 5 mM glucose, NPC library (AID 1117329;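 active = compound raises insulin release from rat beta cells at 5 mM glucose, no numeric limit stated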). The settings on record: rat INS-1E insulin secretion, at 10 µM, stronger effect = higher value.
Experiment [3] in a line: growth inhibition of GSK3B-pretreated HCT116 cells – cell-based, CellTiter-Glo, 0.2 to 20 µM (AID 1117336;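 active = compounds lowering colon cancer cell viability after pretreatment blocking the GSK3B kinase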). The conditions noted are these: HCT116 viability after GSK3B inhibitor, at 20 µM, stronger effect = higher value.
Experiment [4] is described as follows: inhibition of endothelial tube formation, primary screen, imaging, VEGF stimulated, CD31 staining, tube area, NPC library (AID 1117340;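 active = compound that reduces growth-factor-driven endothelial tube area in a mixed cell culture, no cutoff stated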). The settings on record: VEGF-stimulated ADSC/ECFC co-culture, at 10 µM, stronger effect = higher value.
The nature of experiment [5]: GLP1 release stimulators, primary, NCI-H716, NPC library (AID 1117341;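 active = compound raises GLP1 secretion from the human gut endocrine cells, with no numeric limit stated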). The settings on record: NCI-H716 cells, at 10 µM, stronger effect = higher value.
The nature of experiment [6]: HCT116 colon cancer cell growth inhibition, primary screen, CellTiter-Glo luminescence, NPC library (AID 1117342;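 active = compounds that lower survival of HCT116 colon cancer cells in the luminescence readout, no numeric limit stated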). The conditions noted are these: at 20 µM (top of the series).
Experiment [7] can be described thus: reduced SW480 viability measured with CellTiter-Glo, NPC library, primary (AID 1117343;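 active = compounds that lower viability of the colon cancer cells in the luminescence readout, with no numeric limit stated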). The conditions noted are these: CellTiter-Glo luminescence; at 20 µM (top of the series) unless noted.
Experiment [8] in a line: NPC library primary testing for decreased DLD-1 cell viability via CellTiter-Glo (AID 1117346;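 active = compounds that lower survival of DLD-1 colon cancer cells in the luminescence readout, no cutoff given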). The conditions noted are these: DLD-1 viability, CellTiter-Glo luminescence; at 20 µM (top of the series).
Experiment [9] is described as follows: EMT-state selective cytotoxicity in co-culture – imaging, PC-3E GFP, TEM4-18 mCherry, primary screen (AID 1345086;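 active = compounds killing one labelled cell type while sparing the other, by normalised counts and ratio limits, not self-fluorescent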;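 as to all read-outs here: cells exposed to compound for 72 h before imaging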;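 as to red/green cell ratio (normalised): normalised mesenchymal count divided by normalised epithelial count so high means epithelial killing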). The settings on record: PC-3E GFP / TEM4-18 mCherry co-culture, imaging cell counts, at 1 µM; for red/green cell ratio (normalised): actives lie on both sides, counts scaled to control wells, 1 = unselective.
A short description of experiment [10]: viability loss with induced miR-34 in A549 – imaging, A549 dox-inducible miR-34, nuclei and caspase counts, primary screen (AID 1347080). The settings on record: A549 miR-34 inducible, Hoechst nuclei count, 48 h.
A short description of experiment [11]: MELAS cybrid and Rieske KO viability enhancers – cell-based, MELAS cybrids, Rieske KO mouse fibroblasts, CellTiter-Glo, primary screen (AID 1508586;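 active = mean z-score across replicates of 1.96 or higher in either the MELAS or the Rieske mutant cell line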;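 also: z relative to plate mean and SD of compound and empty wells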). The settings on record: low glucose.
Experiment [12] has as its target NAD(+) hydrolase SARM1 (Homo sapiens) (UniProt Q6SZW1). Briefly: blocking NAD cleavage by SARM1 SAM-TIR – cell lysate, NAD-Glo luminescence (AID 1508614;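 active = compound whose remaining NAD level is above about 45 nM, limit read from the data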;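 also: higher remaining NAD means stronger inhibition of SARM1 NADase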). The settings on record: SAM-TIR HEK293T lysate NADase, at 1 µM, stronger effect = higher value.
A short description of experiment [13]: compounds altering viability of human ES cells (AID 493140; call rule not given here;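 also: cells exposed to compounds for four days before counting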). The conditions noted are these: human embryonic stem cell survival screen; stronger effect = higher value.
A short description of experiment [14]: P. berghei load reduction in hepatocytes – cell-based, HepG2, luciferase luminescence, HepG2 viability, primary screen (AID 624349; in the data active = parasite load remaining mostly below about 12%, no sharp cut-off; inactive = mostly above about 10%;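 also: 100% = mean of DMSO negative control wells on the same plate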). The settings on record: P. berghei liver stage in HepG2, luciferase luminescence, concentration not given here; parasite load remaining: stronger effect = lower value; viability: measured here: HepG2 viability without parasites.
Setting [15] is: measured here: epithelial PC-3E GFP cell survival.
[16] abbreviates: measured here: mesenchymal TEM4-18 mCherry cell survival.
[17] abbreviates: stronger effect = lower value, cell number ratio, induced over uninduced.
[18] abbreviates: measured here: relative caspase fold change +Dox/-Dox.
[19] abbreviates: measured here: total cells with miR-34 induction, stronger effect = lower value.
Where [20] appears, read: measured here: total cells without miR-34 induction.
The mark [21] stands for this setting: MELAS cybrid survival, CellTiter-Glo 48 h, stronger effect = higher value.
[22] abbreviates: Rieske KO mouse fibroblast survival, CellTiter-Glo 72 h.

NAD(+) hydrolase SARM1 (Homo sapiens), sequence (Q6SZW1 whole entry, looked up): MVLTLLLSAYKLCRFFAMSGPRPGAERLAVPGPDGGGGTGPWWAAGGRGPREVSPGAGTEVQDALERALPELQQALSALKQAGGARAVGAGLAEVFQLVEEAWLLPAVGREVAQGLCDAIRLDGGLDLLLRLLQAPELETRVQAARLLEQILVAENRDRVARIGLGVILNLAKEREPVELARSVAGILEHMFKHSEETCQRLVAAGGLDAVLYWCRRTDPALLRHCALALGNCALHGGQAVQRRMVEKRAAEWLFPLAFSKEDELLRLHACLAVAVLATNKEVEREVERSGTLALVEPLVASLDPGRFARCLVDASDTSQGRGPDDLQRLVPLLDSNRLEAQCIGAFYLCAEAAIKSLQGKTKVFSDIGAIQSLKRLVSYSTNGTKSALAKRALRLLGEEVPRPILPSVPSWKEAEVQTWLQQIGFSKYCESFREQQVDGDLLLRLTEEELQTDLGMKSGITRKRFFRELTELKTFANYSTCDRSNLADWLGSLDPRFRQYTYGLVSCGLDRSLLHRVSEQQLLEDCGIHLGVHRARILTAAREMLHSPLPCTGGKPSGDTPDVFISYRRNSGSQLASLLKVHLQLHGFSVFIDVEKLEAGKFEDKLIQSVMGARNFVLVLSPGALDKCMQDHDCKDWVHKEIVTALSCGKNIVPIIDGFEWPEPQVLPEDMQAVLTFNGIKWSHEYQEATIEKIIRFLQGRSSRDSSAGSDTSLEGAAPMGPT

Consider `CC(=O)NCCCS(=O)(=O)O`, for which the nuclear beta-catenin stimulation in experiment [1] (at 10 µM) is -1.9% (inactive); in experiment [1] (stimulation, at 2 µM), -0.8%. In addition, in [2], the insulin secretion stimulation was -0.1% (inactive). Moreover, in experiment [3], the viability decrease is -7.6% (inactive). The tube area decrease in experiment [4] is 3.7% (inactive). Besides, in experiment [5], the GLP1 secretion stimulation is -1.3% (inactive). Besides, the inhibition of viability in [6] is 1.8% (inactive). The viability decrease (inhibition) in [7] was 4.2% (inactive); in [8], -2% (inactive). In addition, in experiment [9], the red/green cell ratio (normalised) is 0.97 (inactive). Also, the figures for the normalised cell number in experiment [9] (setting [15]) and in [9] (setting [16]) were 1 and 0.97, respectively. In addition, the fold change in experiment [10] (setting [17]) is 0.904 (inactive); in experiment [10] (setting [18]), 0.789. Moreover, the results for the cell count in experiment [10] (setting [19]) and in experiment [10] (setting [20]) were 8720 and 9650, respectively. The z-score is -0.172 (inactive) in [11] (setting [21]) and 0.0861 in [11] (setting [22]). Moreover, the remaining NAD in experiment [12] is 10 nM (inactive).

In the case of `CC(C)(Oc1ccc(C2CC2(Cl)Cl)cc1)C(=O)O` (stereo not given), in experiment [13], the survival is 3.17 (inactive). The parasite load remaining in experiment [14] is 67% (inactive). For the same compound, in experiment [14], the viability turned out to be 69.5%. The nuclear beta-catenin stimulation in [1] (at 10 µM) was -1.2% (inactive); in experiment [1] (stimulation, at 2 µM), -1%. The insulin secretion stimulation in experiment [2] is -1.6% (inactive). Moreover, in experiment [3], the viability decrease is 0.1% (inactive). Besides, the tube area decrease in experiment [4] was -3% (inactive). The GLP1 secretion stimulation in experiment [5] is 1.4% (active). Besides, the inhibition of viability in [6] was -3.5% (inactive). Moreover, the viability decrease (inhibition) in experiment [7] is -7.2% (inactive); in experiment [8] it was -11.1% (inactive). In experiment [9], the red/green cell ratio (normalised) was 1.11 (inactive). Moreover, the figures for the normalised cell number in [9] (setting [15]) and in [9] (setting [16]) were 1.15 and 1.28, respectively. The fold change in experiment [10] (setting [17]) is 1.01 (inactive) and 0.95 (inactive) and 0.923 (inactive); in [10] (setting [18]), 2.14 and 0.705 and 0.604. For the same compound, the cell count in experiment [10] (setting [19]) is 9720 and 9780 and 8880; in experiment [10] (setting [20]) it was 9650 and 10300 and 9610. The z-score in experiment [11] (setting [21]) is -0.289 (inactive) and 0.864 (inactive); in experiment [11] (setting [22]), -0.625 and 0.179. Further, the remaining NAD in experiment [12] was 10 nM (inactive).

On to `CC(=O)c1ccc2c(c1)N(CCCN(C)C)c1ccccc1S2`, for which the survival in experiment [13] is 4.75 (inactive). Moreover, in experiment [14], the parasite load remaining was 84% (inactive) and 65.2% (inactive) and 28% (inactive). Also, the viability in [14] is 104% and 77.6% and 98.4%. Besides, the nuclear beta-catenin stimulation was 0.3% (inactive) in experiment [1] (at 10 µM) and 1.4% in experiment [1] (stimulation, at 2 µM). Besides, in experiment [2], the insulin secretion stimulation was 17.4% (inactive). In experiment [3], the viability decrease is 50.2% (active). Further, the tube area decrease in experiment [4] is 12.5% (inactive). The GLP1 secretion stimulation in experiment [5] was 11.1% (inactive). Further, the inhibition of viability in [6] was 55.9% (active). Further, the viability decrease (inhibition) in [7] is 110% (active); in experiment [8], 24.9% (inactive). Besides, in experiment [9], the red/green cell ratio (normalised) was 0.9 (inactive). The normalised cell number in experiment [9] (setting [15]) worked out at 0.98; in [9] (setting [16]), 0.88. For the same compound, the fold change in [10] (setting [17]) was 0.938 (inactive) and 0.873 (inactive) and 0.834 (inactive); in [10] (setting [18]), 0.931 and 1.11 and 5.05. Also, the cell count is 3460 and 8350 and 10600 in [10] (setting [19]); 3690 and 9570 and 12700 in experiment [10] (setting [20]). The figures for the z-score in experiment [11] (setting [21]) and in experiment [11] (setting [22]) were -0.172 (inactive) and 0.00604, respectively. Further, the remaining NAD in experiment [12] was 10 nM (inactive).

On to `Nc1cc(C(Cl)=C(Cl)Cl)c(S(N)(=O)=O)cc1S(N)(=O)=O`, for which the survival in experiment [13] was 8.08 (inactive). The parasite load remaining in [14] is 69.8% (inactive) and 78.4% (inactive) and 58% (inactive). In addition, the viability in experiment [14] is 125% and 85.5% and 102%. Besides, the nuclear beta-catenin stimulation was 3.8% (inactive) in experiment [1] (at 10 µM) and 4.2% in experiment [1] (stimulation, at 2 µM). Also, the insulin secretion stimulation in experiment [2] was 1.4% (inactive). Further, in [3], the viability decrease is 19% (inactive). In [4], the tube area decrease was 7% (inactive). For the same compound, in [5], the GLP1 secretion stimulation was 12.7% (inactive). Also, the inhibition of viability in experiment [6] was -3.03% (inactive). Further, the viability decrease (inhibition) is -22% (inactive) in experiment [7] and 4.8% (inactive) in experiment [8]. Further, the red/green cell ratio (normalised) in experiment [9] is 0.84 (inactive). Also, the normalised cell number in [9] (setting [15]) was found to be 1.14; in experiment [9] (setting [16]), 0.96. Further, the fold change in experiment [10] (setting [17]) is 0.893 (inactive) and 0.936 (inactive) and 0.859 (inactive); in [10] (setting [18]), 1.43 and 0.803 and 4.71. For the same compound, the cell count is 8790 and 9570 and 11100 in experiment [10] (setting [19]); 9850 and 10200 and 12900 in [10] (setting [20]). The z-score in [11] (setting [21]) was -0.253 (inactive) and -0.139 (inactive); in experiment [11] (setting [22]), 0.393 and 0.0455. For the same compound, the remaining NAD in experiment [12] is 10 nM (inactive).
